# Screening data deposited in PubChem by National Center for Advancing Translational Sciences (NCATS).
# Only some compounds are listed: those with a hit (about 1.4% of all), similar ones and a draw of the others.
# AmpC inh no detg = qHTS Inhibitors of AmpC Beta-Lactamase (assay without detergent); P00811; AmpC nitrocefin hydrolysis, absorbance 480 nm, 0.0001% Triton; Potency, µM (top dose mostly 57.1 µM), inactives show top-dose activity change, negative = inhibition, actives largely listed as inhibitors; hit rate 0.52% among 330,000;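 note: plate controls were no compound for no effect and no enzyme for full effect; nearly all actives have a fitted effect of over 20% in size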
#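 AmpC (5.3 nM in the dispensed reagent) in 20 mM phosphate pH 7.0 with 0.01% (detergent screen) or 0.0001% Triton X-100 was preincubated with compounds for 15 min at room temperature. Nitrocefin was then added from an 800 uM solution, and hydrolysis was followed at 480 nm.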
# AmpC inh detg = qHTS Inhibitors of AmpC Beta-Lactamase (assay with detergent). Potency, µM (top dose mostly 114 µM), for inactives: top-dose activity change, negative = inhibition, hits mostly inhibitors. AmpC hydrolysis of nitrocefin, absorbance 480 nm, 0.01% Triton. AID 485294, 2010. hit rate 0.041% among 370,000;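 note: 0% = no-compound wells and -100% = no-enzyme wells; nearly all actives have a fitted effect of over 25% in size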
#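 AmpC (5.3 nM in the dispensed reagent) in 20 mM phosphate pH 7.0 with 0.01% (detergent screen) or 0.0001% Triton X-100 was preincubated with compounds for 15 min at room temperature. Nitrocefin was then added from an 800 uM solution, and hydrolysis was followed at 480 nm.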
# RE007 growth inh = qHTS Assay for Inhibitors of the HIV-1 protein Vpr | S. pombe RE007 Vpr strain, BacTiter-Glo ATP luminescence, 24 h | Potency, µM (doses to about 92.2 µM), inactives show at the highest dose activity change, negative = less growth, most hits filed as inhibitors | hit rate 0.21% among 360,000 | AID 651644, 2012; active = well fitted falling curve with a large enough effect; inconclusive = small, poorly fitted or top-dose-only effect; inactive = no such curve, though single readings can be large or run the other way; note: nearly all actives have a fitted effect of over 50% in size
#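 Fission yeast RE007 carrying one integrated HIV-1 vpr copy, seeded at OD 0.01 in PMG+AL medium with 23 nL pinned compound. Grown 24 h at 30 degrees; viability read by BacTiter-Glo luminescence after 5 min.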
# FBPA Giardia inh = qHTS Assay for Inhibitors of Fructose-1,6-bisphosphate Aldolase from Giardia Lamblia; A8B2U2; purified Giardia FBPA; Potency, µM (series often up to 59.6 µM), for inactives: at the top dose activity, negative = inhibition, hits mostly inhibitors; hit rate 0.71% among 290,000; AID 2451, 2010; note: nearly all actives have a fitted effect of over 55% in size
#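 Giardia FBPA (40 nM reagent) was preincubated 10 min at RT with compound (up to 57.5 uM final), then substrate plus GAPDH/TPI/NAD/arsenate coupling system with diaphorase/resazurin was added; resorufin fluorescence (525/598 nm) was read after 20 min.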
# LmPK inh = qHTS Assay for Inhibitors of Leishmania Mexicana Pyruvate Kinase (LmPK); Q27686; purified LmPK, Kinase-Glo ATP luminescence, 1 h; AID 1721, 2009; Potency, µM (titrated, usually from 57.5 µM), inactives show at the highest dose activity change, negative = inhibition, usual class: inhibitors; hit rate 0.37% among 290,000
# Target sequence (Q27686 whole entry, looked up): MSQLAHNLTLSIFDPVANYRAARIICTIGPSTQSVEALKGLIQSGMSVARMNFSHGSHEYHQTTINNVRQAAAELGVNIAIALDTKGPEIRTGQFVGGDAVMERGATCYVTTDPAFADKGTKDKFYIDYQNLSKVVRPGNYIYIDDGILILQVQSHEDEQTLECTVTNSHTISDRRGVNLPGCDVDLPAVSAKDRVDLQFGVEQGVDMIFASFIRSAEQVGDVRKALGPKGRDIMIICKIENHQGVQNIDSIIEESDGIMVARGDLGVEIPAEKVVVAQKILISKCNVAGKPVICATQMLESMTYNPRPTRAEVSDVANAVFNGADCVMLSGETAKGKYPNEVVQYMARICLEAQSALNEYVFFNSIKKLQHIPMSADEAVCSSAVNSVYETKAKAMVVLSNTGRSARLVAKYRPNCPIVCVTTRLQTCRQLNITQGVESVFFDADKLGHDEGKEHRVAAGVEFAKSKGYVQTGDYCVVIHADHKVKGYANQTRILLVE
#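 Kinase-Glo luminescence read after 1 h RT reaction of 0.1 nM LmPK with 0.5 mM PEP and 0.1 mM ADP. Activity scaled between uninhibited and enzyme-free controls.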
# TbPYK inhibitor = qHTS of Trypanosoma Brucei Inhibitors | hit rate 0.12% among 410,000 | TbPYK enzyme, Kinase-Glo Plus ATP luminescence, 45 min | pyruvate kinase (Trypanosoma brucei), Q57TT1 | AID 624173, 2012 | Potency, µM (doses to about 76.8 µM), for inactives: top-dose activity, negative = inhibition, actives largely listed as inhibitors; note: nearly all actives have a fitted effect of over 50% in size
#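 T. brucei PYK with substrate was exposed to pin-transferred compounds across a concentration series, then started with 130 uM ADP (final). After 45 min at room temperature, Kinase-Glo Plus luminescence was read, normalized and curve-fitted.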
# Active calls of the source: *; u = inconclusive; x = no result given. Unless noted, calls come from the whole dose curve; as a rule, active = well fitted curve in the direction sought with a large enough effect; inconclusive = small, poorly fitted or top-dose-only effect, or another doubt; inactive = no such curve, though single readings can be large; an effect the other way counts as inactive or inconclusive. Unless noted, % is set by controls: 0 for no effect and ±100 for the full control effect; potency is the fitted concentration of half-maximal effect.
SMILES,AmpC inh no detg,AmpC inh detg,RE007 growth inh,FBPA Giardia inh,LmPK inh,TbPYK inhibitor
CCCN1C(=O)CN(C2CCCCCC2)C(=O)C1c1ccc(OCC)c(OC)c1 (stereo not drawn),x,-5%,x,x,x,4%
CCC1CN(C(=O)N2CCC(C(=O)O)CC2)c2cc(C)ccc2O1 (stereo not drawn),x,-1%,x,x,x,-6%
O=[N+]([O-])c1c(Nc2ccccc2O)cc(Cl)c2nonc12,32µM*,-17%,-23%,-7%,-3%,-13%
COc1cc2c(C#N)c(N3CCCC3)nc(N)c2c(N)n1,3%,5%,-5%,1.3µM*,4%,2%
CCCNC(=O)Cc1cc(=O)[nH]c(=O)[nH]1,u,3%,4%,1%,1%,1%
Oc1ccc(NCc2ccccc2OCc2ccccc2F)cc1,-42%,u,-27%,13µM*,1%,u
Cc1ccc2nc(/C(C#N)=C/c3ccc(-c4cccc([N+](=O)[O-])c4)o3)[nH]c2c1,11µM*,-11%,14%,-2%,0%,4%
O=C(CCN1CCCCC1)c1ccc2c(c1)OCO2,-34%,0%,7.9µM*,-1%,2%,-6%
Cn1c(=O)c2c(SCC(=O)N3CCCc4ccccc43)nc(CC(C)(C)C)nc2n(C)c1=O,-33%,u,6%,0%,-1%,-11%
CCOC(=O)c1ccc(CC(=O)c2oc3cc(O)ccc3c2C)o1,-46%,u,36%,-1%,2%,8%
COc1ccccc1OC1=NS(=O)(=O)c2ccccc21,-2%,-7%,17%,25%,13µM*,0%
Cc1cccc(C)c1N(CC(=O)Nc1cc(Cl)ccc1Oc1ccccc1)S(C)(=O)=O,0.16µM*,u,20%,-8%,-3%,5%
Cc1ccc2oc3nc(C)c(C(=O)O)cc3c(=O)c2c1,-40%,-4%,-19%,2%,16µM*,u
CCN1C(=O)c2ccccc2S(=O)(=O)c2ccc(C(=O)NCc3ccccc3)cc21,x,11%,x,x,x,0%
Cc1ccc(NCCC(=O)c2cccs2)cc1Cl,-17%,-4%,-15%,-1%,6%,-10%
CN(C)c1ccc(/C=C/C=C2/SC(=S)N(c3ccccc3)C2=O)cc1,-35%,-1%,-19%,-9%,13µM*,u
Cc1ccc(S(=O)(=O)N(Cc2n[nH]c(=S)n2-c2ccccc2)c2ccccc2)cc1,-42%,2%,10%,18%,-24%,7.9µM*
Cc1c(Cl)cccc1NC(=O)COC(=O)c1c2c(nc3ccccc13)CCN(Cc1ccccc1)C2,8%,1%,-4%,10%,3%,-8%
COC(=O)c1c(NC(=O)C2CC2)sc2c1CCCC2,45µM*,u,-7%,-1%,7%,-4%
CCCCCOc1ccc(C2SC(=O)NC2=O)cc1OCC (stereo not drawn),x,x,x,x,x,-5%
COc1ccc(-n2nc3ccc(NC(=O)c4c(OC)cccc4OC)cc3n2)cc1,x,4%,x,x,x,-1%
CN(CC(=O)N1CCOCC1)Cc1c(Cl)cccc1NC(=O)c1ccccc1,x,x,x,x,x,-5%
Cn1c(/N=C/c2c(O)ccc3ccccc23)nc2ccccc21,-25%,5%,-10%,0.71µM*,-20%,-6%
CCOC(=O)Nc1ccc2c(c1)N(C(=O)N1CCN(C)CC1)c1ccccc1CC2,117%,3%,19%,5%,-8%,0%
